Results reported in PubChem BioAssay (NCATS).
Records with an inconclusive call do not appear. A call without a number means that no potency is given here. A number with no mark means an inactive call. Calls of active or inactive are those of the source. Calls follow the shape of the dose curve; as a rule, active = well fitted inhibition curve with a large enough effect; inconclusive = small, poorly fitted or top-dose-only effect; inactive = no such curve, though single readings can be large or run the other way.

Assay: qHTS to identify inhibitors of the type 1 interferon - major histocompatibility complex class I in skeletal muscle: primary screen against the NCATS Mechanism Interrogation Plate v5.0 (MIPE) Libary (AID 1347411); also: nearly all actives have a fitted effect of over 65% in size
Details: iHSKM cells + IFN-b, HiBiT-tagged MHC-I luminescence, 24 h; series mostly up to 45.8 µM
Description: Assay Submitter (PI): Travis B. Kinder Ph.D. & James Inglese Ph.D.
Assay Development and Screening Technology Laboratory (ADST)
National Center for Advancing Translational Sciences (NCATS), Rockville, MD
National Institute of Health (NIH), Bethesda, Maryland
Idiopathic inflammatory myopathies, collectively referred to as myositis, are a group of rare autoimmune diseases characterized by skeletal muscle inflammation, weakness, and usually accompanied by systemic pathologies of the skin, lungs, or vasculature. Current immunosuppressive therapies and glucocorticoids are often not curative and are accompanied by harsh side effects, especially in children with juvenile myositis. We initiated a drug repurposing and development program to identify more targeted, less toxic therapeutics to treat myositis. Although its cause is not known, muscle from a subset of patients have an abundance of the inflammatory type 1 interferon (IFN) and a down-stream product major histocompatibility complex class I (MHC class I), which are both thought to contribute to damage and weakness. We conducted quantitative high throughput screening on 6,576 compounds (4,679 unique) through a series of cell-based assays to identify those that inhibit the IFN-stimulated expression of MHC class I in muscle precursor cells (myoblasts). The compound identification and evaluation strategy utilized a primary screen with reporter-tagged MHC class I in genome-engineered myoblasts, ATP content counter screen for viability, HLA-ABC immunofluorescence secondary screen, and HLA-B RT-qPCR tertiary screen.
The primary screen utilized CRISPR/Cas9 genome-engineering of immortalized human myoblasts, C25cl48, where a pro-luminescent reporter HiBit was fused to the C-terminus of endogenous MHC class I allele HLA-B*08:01 (HLA-B HiBit myoblasts). HiBit is an 11 amino acid fragment of NanoLuc luminescent reporter (Promega Corporation), and when complexed to the larger LgBit fragment, the reconstituted enzyme produces light in the presence of furimazine substrate (Schwinn et al., 2018). Briefly, HLA-B HiBit myoblasts were plated into 1536-well plates, treated with 4.0 ng/ml human IFN-beta and 2,480 compounds from the NCATS Mechanism Interrogation Plate v5.0 (MIPE5.0) in an 11-point, 1:3 titration with a high final concentration of 46 uM. After 24 hrs of treatment, cells were assayed by Nano-Glo HiBiT Lytic Detection System (Promega) and luminescence measured by a ViewLux 1430 Ultra HTS (Perkin Elmer).
Schwinn MK, Machleidt T, Zimmerman K, Eggers CT, Dixon AS, Hurst R, Hall MP, Encell LP, Binkowski BF, Wood K V. 2018. CRISPR-Mediated Tagging of Endogenous Proteins with a Luminescent Peptide. ACS Chem Biol 13:467-474. doi:10.1021/acschembio.7b00549
PROTOCOL TABLE (as described by Inglese et al., 2007)
SEQUENCE No. (e.g., 1, 2, 3, etc.); […] (e.g., Cells, Incubation, Reagent, etc.); VALUE; DESCRIPTION
1a; Cells; 5 uL; Use a Multidrop Combi (Thermo Scientific) to seed 300 cells/well into 24 Greiner 1536 well white/solid bottom, high base, TC plates in 5 ul/well of iHSKM growth medium (GM) without dexamethasone into columns 1+2. Add metal lids with gas-exchange holes
1b; Cells; 5 uL; Use a Multidrop Combi (Thermo Scientific) to seed 300 cells/well into 24 Greiner 1536 well white/solid bottom, high base, TC plates in 5 ul/well of iHSKM GM without dexamethasone + 4 ng/ml IFN-b into columns 3 - 48. Add metal lids with gas-exchange holes
2; Incubate; 1 hr; Incubate at 37 C, 5% CO2, 95% RH
3; Compounds; 23 nl; Use Pin Tool (Wako) to transfer DMSO control, ruxolitinib IFN-b inhibitor control [High Concentration = 80 uM final, 16-pt, 1:2 in duplicate], and library compounds in DMSO
4; Incubate; 24 hrs; Incubate at 37 C, 5% CO2, 95% RH
5; Dispense; 2.5 ul; Use BioRAPTR FRD (Beckman Coulter) to add HiBit lytic reagent
6; Incubate; 10 min; Incubate in the dark at ambient temperature for lysis
7; Detector; 5 sec; Measure luminescence with ViewLux 1430 Ultra HTS (Perkin Elmer). […]
Potency is read from the fitted curve at half-maximal effect.

SMILES	Potency	activity change, negative = inhibition
CCCCCCCCCCCC1=C(O)C(=O)C=C(O)C1=O	inactive	
c1cc(-c2sc(-c3ccncc3)c(-c3ccncc3)c2-c2ccncc2)ccn1	inactive	
Cc1ccc(/C=N/NC(=O)c2ccccc2Oc2ccccc2)o1	inactive	
O=C1C(Cl)=C(NCCN2CCOCC2)C(=O)c2ncccc21	2.94 µM (active)	
Nc1ncnc2ccccc12	inactive	
O=C(O)C(O)Cc1ccc(O)c(O)c1 (stereo not given)	inactive	
NC(=O)c1ccc2nc(-c3ccc(Oc4ccc(Cl)cc4)cc3)[nH]c2c1	inactive	
C=C1C(=O)OC(CCCCCCCC)C1C(=O)O (stereo not given)	18.6 µM (active)	
COc1cc2ncnc(Nc3ccc(F)c(Cl)c3)c2cc1OCCCN1CCOCC1	inactive	
COCCOC(=O)C1=C(C)NC2=C(C(=O)CC(c3ccccc3OC)C2)C1c1cccc(O)c1 (stereo not given)	inactive	
O=C(Nc1cccc(Br)c1)c1cccc(S(=O)(=O)N2CCCCCC2)c1	inactive	
N[C@@]1(C(=O)O)CS(=O)(=O)[C@H]2[C@H](C(=O)O)[C@H]21	inactive	
CS(=O)(=O)N(Cc1ccco1)CC(O)Cn1c2ccccc2c2ccccc21 (stereo not given)	inactive	
CC(C)(C)Cn1c(N)nc2ccc(-c3[nH]c(C(C)(C)C)nc3-c3ccc(F)cc3)nc21	inactive	
O=c1cc(N2CCOCC2)oc2c(-c3cccc4c3sc3ccccc34)cccc12	inactive	
CC(C)(C)c1cc(C(=O)O)c(NC(=O)Nc2ccc3[nH]ncc3c2)s1	inactive	
CC(C)(C(=O)NCC(F)(F)C(F)(F)F)C(=O)N[C@@H]1C(=O)Nc2ccccc2-c2ccccc21	inactive	
COc1ccc(C2CC(c3ccccc3)=NN2c2ccc(S(N)(=O)=O)cc2)cc1 (stereo not given)	inactive	
O=C(O)CCC1CCC(c2cc(F)ccc2F)(S(=O)(=O)c2ccc(Cl)cc2)CC1 (stereo not given)	inactive	
CCCCCNC(=O)N1CCC(CN(Cc2ccc(Cl)cc2)Cc2ccc([N+](=O)[O-])s2)C1 (stereo not given)	inactive	

SMILES	Potency	activity change, negative = inhibition
CCOC(CN1C(=O)[C@](CC(=O)Nc2ccc(C)cc2)(NC(=O)Nc2ccc(C)cc2)c2ccccc21)OCC	inactive	
O=C(NOCC(O)CO)c1cc(Br)c(F)c(F)c1Nc1ccc(I)cc1F (stereo not given)	inactive	
Clc1ccc(C(c2ccc(Cl)cc2)n2cc[n+](CC(OCc3ccc(Cl)cc3Cl)c3ccc(Cl)cc3Cl)c2)cc1 (stereo not given)	16.5 µM (active)	
CC1(C)CCC(CN2CCN(c3ccc(C(=O)NS(=O)(=O)c4ccc(NCC5CCOCC5)c([N+](=O)[O-])c4)c(Oc4cnc5[nH]ccc5c4)c3)CC2)=C(c2ccc(Cl)cc2)C1	inactive	
O=C(CCN1CCN(C(=O)OCc2cc(Cl)cc(Cl)c2)CC1)c1ccc2[nH]c(=O)oc2c1	inactive	
O=C(O)c1ccc(-c2c[nH]c3ncc(-c4ccccc4)cc23)cc1C1CCCC1	inactive	
COc1cc(NC(=O)c2ccc(-c3ccc(Cl)cc3)o2)cc(OC)c1	inactive	
COc1cccc(-c2cc(=O)c3ccccc3o2)c1N	inactive	
CN1CCN(CCOc2cc(OC3CCOCC3)c3c(Nc4c(Cl)ccc5c4OCO5)ncnc3c2)CC1	29.4 µM (active)	
COc1cc(N2CCC(N3CCN(C)CC3)CC2)ccc1Nc1ncnc(Nc2ccccc2S(=O)(=O)C(C)C)n1	4.15 µM (active)	
C[N+](C)(C)CC(=O)O	inactive	
O=C(O)c1ccccc1C(=O)Nc1ccc(-c2ccccc2)cc1	29.4 µM (active)	
Clc1ccc(Cn2c(CN3CCCC3)nc3ccccc32)cc1	inactive	
COc1ccc(-n2c(C)c([N+](=O)[O-])c3ccc(O)cc32)cc1	inactive	
CC(=O)Oc1cc2c(s1)CCN(C(C(=O)C1CC1)c1ccccc1F)C2 (stereo not given)	inactive	
NC(=O)[C@@H](CCC(F)(F)F)N(Cc1ccc(-c2ncon2)cc1F)S(=O)(=O)c1ccc(Cl)cc1	inactive	
CCCCCN(C)CCC(O)(P(=O)(O)O)P(=O)(O)O		-11.6% [at 5.1 µM]
c1ccc2c(Cc3c[nH]c4ccccc34)c[nH]c2c1	inactive	
CC(C)(C)COc1ccc(-n2cc(C(=O)O)cn2)cc1C#N	inactive	
Cc1ccc(C(C)(O)c2nc3ccccc3s2)c(C)c1 (stereo not given)	inactive	
